Where “and” joins values, the source holds several entries; their conditions need not be identical. Equal entries are not always repeated. Results filed as inconclusive are left out. Entries that show only a call come without a potency. The source holds several records for some structures; these can differ, active in one and inactive in another. Calls of active or inactive are those of the source. Calls come from the whole dose curve; as a rule, active = well fitted activation curve with a large enough effect in the repeat runs; inconclusive = weak or mixed curves; inactive = flat fitted curve, though single readings scatter.
Potency is the fitted concentration of half-maximal effect.

This test in a line: A CellTox Green Cytotoxicity Assay to monitor cytotoxicity in HepG2 cells - 32 hour (AID 1224883). Note: nearly all actives have a fitted effect of over 50% in size. Particulars: CellTox Green fluorescence; series mostly up to 76.8 µM; cytotoxicity increase: at the top concentration. The source says: National Center for Advancing Translational Sciences [NCATS]
NIH Chemical Genomics Center [NCGC]
U.S. Environmental Protection Agency [EPA]
National Institutes of Environmental Health Sciences [NIEHS]
National Toxicology Program [NTP]
Cell-based models are critical for drug discovery. Determining the natural cytotoxic effects resulting from test compounds is an essential research activity. A CellTox Green Cytotoxicity Assay to monitor cytotoxicity in real time of continues cell culture during 40 hours of the compound treatment was used to screen Tox21 10K library compounds in HepG2 cells. CellTox Green Cytotoxicity Assay is a nonlytic, homogeneous, biofluorescent method to measure cytotoxicity in cell culture after experimental manipulation. The assay system uses a proprietary asymmetric cyanine dye that is excluded from viable cells but preferentially stains the dead cell's DNA. […] Viable cells produce no appreciable increases in fluorescence. Therefore, the fluorescence signal produced by the binding interaction with dead cell DNA is proportional to cytotoxicity.
The mixture of HepG2 cell suspension and reagents were dispensed at 600cells/6 ul/well in 1536-well tissue culture treated black solid bottom plates using a Multidrop dispenser. After the assay plates were incubated at a 37 C/5% CO2 incubator for 5 hours, 23 nL of compounds dissolved in DMSO, positive and negative controls was transferred to the assay plate by a pintool work station. The plates were incubated at 37 C for 40 hours. The fluorescence intensity were measured at 0h, 8h, 16h, 24h, 32h and 40h time points using ViewLux plate reader during compound treatment.
As to `C=CCc1ccc(OC)cc1`, the Potency result is “inactive”. Take `CC(C)NC(C)C`: the Potency entry is “inactive”.

As for `ClC1C(Cl)C(Cl)C(Cl)C(Cl)C1Cl` (stereo not given), the Potency result is “inactive and 43.6 µM (active)”. On the same count and under the same terms, under `c1cc(OCC2CO2)ccc1Cc1ccc(OCC2CO2)cc1` (stereo not given) stands “inactive”. Same read-out and setting: the result for `CC(C)(C)c1ccccc1O` reads 49.5 µM (active). Consider `CCCCCCCCOC(=O)c1ccccc1C(=O)OCCCCCCCC`, for which the Potency entry is “inactive”. On to `Oc1cc(Cl)ccc1Cl`, for which the “cytotoxicity increase” value was 26.8% (inactive). In the case of `Nn1cnnc1`, the Potency result was “inactive”. On the same count and under the same terms, the result for `Cc1ccc(N)c(N)c1` reads “inactive”. With `Oc1cc(Cl)c(Cl)cc1Cl`, the “cytotoxicity increase” value is 20.5% (inactive). As to `CC(C)=CC1C(C(=O)OCc2coc(Cc3ccccc3)c2)C1(C)C` (stereo not given), the Potency entry was “inactive”. In the case of `NC(=S)Nc1ccccc1`, the Potency is 49.8 µM (active) and inactive. The same measure, in the same setting: the result for `NCc1cccnc1` reads “inactive”; that for `O=C1C=CC(=O)C=C1`, “inactive”.

As for `C1=Cc2cccc3cccc1c23`, the “cytotoxicity increase” value was -1.19% (inactive). For `O=c1oc2ccccc2c(O)c1C(CC(O)c1ccc(-c2ccc(Br)cc2)cc1)c1ccccc1` (stereo not given), the Potency entry is “inactive”. Turning to `CCCCC(CC)COC(=O)Cl` (stereo not given), the “cytotoxicity increase” value was -2.94% (inactive). For `CC(C)(c1cc(Cl)c(O)c(Cl)c1)c1cc(Cl)c(O)c(Cl)c1`, the “cytotoxicity increase” value was -0.642% (inactive).

For `CCN(N=O)C(N)=O`, the Potency entry is “inactive”.

`C=C(C)[C@H]1Cc2c(ccc3c2O[C@@H]2COc4cc(OC)c(OC)cc4[C@@H]2C3=O)O1`: the Potency was 27.9 µM (active) and 24.5 µM (active). Still for that read-out and setting: under `COP(=S)(OC)Oc1ccc([N+](=O)[O-])cc1` stands “inactive”; under `O=P(O)(O)CCCl`, “inactive”; under `N#CC(Br)Br`, “inactive”. As to `CCCCC(CC)COC(=O)c1ccc(C(=O)OCC(CC)CCCC)c(C(=O)OCC(CC)CCCC)c1` (stereo not given), the Potency result is “inactive”. With `O=P(Oc1ccccc1)(Oc1ccccc1)Oc1ccccc1`, the Potency result was “inactive”. Still for that read-out and setting: under `S=C1NCCN1` stands “inactive”; under `C=CC(=O)OCCO`, “inactive”. `Nc1ccc(Cl)c(Cl)c1`: the Potency entry was “inactive”. On to `N#CCCCl`, for which the Potency entry was “inactive”. On the same count and under the same terms, the result for `Cc1ccc(OP(=O)(Oc2ccc(C)cc2)Oc2ccc(C)cc2)cc1` reads 4.89 µM (active) and inactive. Still for that read-out and setting: under `Nc1c(Cl)cc([N+](=O)[O-])cc1Cl` stands “inactive”; under `C#C[C@]1(O)CC[C@H]2[C@@H]3CCC4=CC(=O)CC[C@]4(C)[C@H]3CC[C@@]21C`, “inactive”. Consider `CNC(=O)N(C)c1nnc(C(C)(C)C)s1`, for which the Potency entry is “inactive”.

Turning to `CCN(CC)C(=O)/C(Cl)=C(\C)OP(=O)(OC)OC`, the Potency entry was “inactive”. On the same count and under the same terms, under `CCc1cccc(CC)c1N(COC)C(=O)CCl` stands “inactive”. As for `CCCCN(CCCC)N=O`, the Potency entry is “inactive”. The same measure, in the same setting: the result for `CCOC(=O)C(C)OC(=O)c1cc(Oc2ccc(C(F)(F)F)cc2Cl)ccc1[N+](=O)[O-]` (stereo not given) reads “inactive”; that for `Cc1cc(Cl)ccc1OCCCC(=O)O`, “inactive”. Still for that read-out and setting: under `Oc1cc(Cl)ccc1Oc1ccc(Cl)cc1Cl` stands 43 µM (active) and 23.9 µM (active); under `CCC(=O)O[C@H]1CC[C@H]2[C@@H]3CCC4=CC(=O)CC[C@]4(C)[C@H]3CC[C@]12C`, 43.6 µM (active).

The values are drawn from PubChem BioAssay (Tox21).
